For 1 compound, normalized growth results are on record in PubChem BioAssay AID1159580 (chemical genetic matrix, 2015).

The experiment can be described thus: chemical genetic growth profiling, strain panel (AID 1159580).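 Note: tested at 20 µM; growth read once vehicle control cultures reached saturation at 30 °C; 1 = growth at the plate median or of vehicle wells; lower values mean less growth of the strain.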 As to conditions: S. cerevisiae deletion strains, growth OD.

The whole screen tested about 5,500 compounds, of which about 2,000 (36%) were called active. About 18% were inconclusive and are not listed. Some of the results follow. A number with no mark means an inactive call. Cut-off read from the data, not from the text of the source: active = normalized growth mostly below about 0.91 (no sharp cut-off); inconclusive = no clear call, values can overlap the other calls; inactive = mostly above about 0.92.

Consider `CCC1(O)C(=O)OCc2c1cc1n(c2=O)Cc2cc3ccccc3nc2-1` (stereo unspecified), for which the normalized growth is, setting by setting: (locus YAL013W, strain DEP1, active compounds read low) 0.872 (active); (locus YAL040C, strain CLN3, active compounds read low) 0.953; (locus YCL061C, strain MRC1 (second series), active compounds read low) 0.977; (locus YDR363W, strain ESC2, active compounds read low) 0.724 (active); (locus YER002W, strain NOP16, active compounds read low) 0.971; (locus YGR078C, strain PAC10, active compounds read low) 1.01. In addition, the normalized growth was 0.672 (active) (locus YGR229C, strain SMI1, active compounds read low); 0.98 (locus YMR263W, strain SAP30, active compounds read low); 0.904 (active) (locus YMR307W, strain GAS1, active compounds read low); 0.906 (locus YNL128W, strain TEP1, active compounds read low); 0.998 (locus YNL175C, strain NOP13, active compounds read low); 0.976 (locus YNL197C, strain WHI3, active compounds read low). The normalized growth (locus YNL224C, strain SQS1, active compounds read low) is 0.897 (active); the normalized growth (locus YNL322C, strain KRE1, active compounds read low) is 0.971; the normalized growth (locus YOR083W, strain WHI5 (second series), active compounds read low) is 0.867 (active); the normalized growth (locus YPL241C, strain CIN2, active compounds read low) was 0.984.
